Assay results as given in PubChem BioAssay.
Values joined by “and” are separate entries in the source; they are usually repeats but may differ in a detail not shown here. Equal entries are not always repeated. Inconclusive results are not listed. Active and inactive are the calls of the source.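 How the source made its calls, unless noted: active means z-score of at least 1.8 in each of two replicates, scored against plate mean and spread of sample wells; inactive means the rest.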

Assays:
[1] = system: Neuropilin-2 / VEGF-C interaction (human); experiment: inhibitors of NRP2–VEGF-C binding, biochemical, microplate binding format, z-score (AID 743281; call rule not given here); conditions: microplate NRP2/VEGF-C binding assay; stronger effect = lower value
[2] = growth inhibition of DIPG glioma cells, dose response, cell-based, JHH-DIPG-1, MIPE4.0, CellTiter-Glo, qHTS (AID 1347062; cut-off not given, nearly all actives have AC50 up to about 27 µM); conditions: JHH-DIPG-1 viability, CellTiter-Glo ATP luminescence
[3] = growth inhibition of DIPG glioma cells, dose response, cell-based, SU-DIPG-IV, MIPE4.0, CellTiter-Glo, qHTS (AID 1347063; cut-off not given, nearly all actives have AC50 up to about 30 µM;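 further: compound exposure lasted 48 hours before the viability readout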); conditions: SU-DIPG-IV viability, CellTiter-Glo ATP luminescence
[4] = SU-DIPG-VI glioma cell viability, MIPE4.0 library, CellTiter-Glo luminescence, qHTS (AID 1347066; cut-off not given, nearly all actives have AC50 up to about 30 µM;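 further: cells exposed to compound for 48 hours before readout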); conditions: CellTiter-Glo ATP luminescence
[5] = JHH-DIPG-1 glioma cell viability, MIPE5.0 library, CellTiter-Glo luminescence, qHTS (AID 1347067; cut-off not given, nearly all actives have AC50 up to about 26 µM;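 further: cells exposed to compound for 48 hours before readout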); conditions: JHH-DIPG-1 glioma viability, CellTiter-Glo ATP luminescence
[6] = SU-DIPG-XXV glioma cell viability, MIPE5.0 library, qHTS (AID 1347068; cut-off not given, nearly all actives have IC50 up to about 30 µM)
[7] = viability rescue of complex I mutant cybrids, primary screen, cell-based, galactose medium, ATP luminescence (AID 1645843); conditions: complex I mutant cybrid cells, 72 h, stronger effect = higher value;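 further: positive z means more ATP and so rescue of galactose-driven cybrid death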
[8] = growth inhibition of DIPG glioma cells, dose response, cell-based, SU-DIPG-XVII, MIPE5.0, CellTiter-Glo, qHTS (AID 1347060; cut-off not given, nearly all actives have AC50 up to about 26 µM;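 on AC50: cells exposed to compound for 48 hours before viability readout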); conditions: SU-DIPG-XVII viability, CellTiter-Glo ATP luminescence
[9] = growth inhibition of DIPG glioma cells, dose response, cell-based, SU-DIPG-XIII, MIPE4.0, CellTiter-Glo, qHTS (AID 1347061; cut-off not given, nearly all actives have AC50 up to about 37 µM;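 further: cells exposed to compound for 48 hours before readout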); conditions: SU-DIPG-XIII viability, CellTiter-Glo ATP luminescence
[10] = modifiers of HSF1 nuclear foci, imaging, Selleck Cancer Library (AID 1347162; in the data active means plate-normalised HSF1 focus index below about 0.46); conditions: human cells, at 10 µM; SSMD: measured here: HSF1 foci SSMD mean; cell count: measured here: cell number; plate-normalised HSF1 focus index: stronger effect = lower value
[11] = viability loss in pontine glioma line – cell-based, SU-DIPG-XXV, MIPE5.0, CellTiter-Glo, qHTS, dose response (AID 1347065; cut-off not given, nearly all actives have AC50 up to about 26 µM;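 further: cells exposed to compound for 48 hours before ATP readout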); conditions: CellTiter-Glo ATP luminescence
[12] = biological target: NAD(+) hydrolase SARM1 (Homo sapiens) (UniProt Q6SZW1); experiment: SARM1 TIR NADase inhibitors, cell lysate, NAD-Glo luminescence (AID 1508614;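 active means compound whose remaining NAD level is above about 45 nM, limit read from the data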); conditions: SAM-TIR HEK293T lysate NADase, at 1 µM, stronger effect = higher value
[13] = growth inhibition of DIPG glioma cells, dose response, cell-based, SU-DIPG-XIII, MIPE5.0, CellTiter-Glo, qHTS (AID 1347064; cut-off not given, nearly all actives have AC50 up to about 23 µM); conditions: SU-DIPG-XIII viability, CellTiter-Glo ATP luminescence
[14] = LFS_MB_P medulloblastoma growth inhibition, cell-based, chromothripsis tumors, cisplatin or BGB combos (AID 1671449; in the data active means inhibition above about 80%;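 further: cells exposed for 96 hours; 0% = vehicle DMSO and 100% = killing by high DMSO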); conditions: LFS_MB_P medulloblastoma cells
[15] = HDN33 neuroblastoma growth inhibition, cell-based, chromothripsis tumors, cisplatin or BGB combos (AID 1671450; in the data active means inhibition above about 80%;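 further: cells exposed to compound for four days; 0% = vehicle DMSO and 100% = cell killing by high DMSO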); conditions: HDN33 neuroblastoma cells, stronger effect = higher value
[16] = ICB984 medulloblastoma cell growth inhibition, synergistic combos for chromothripsis tumors, cisplatin or BGB combos (AID 1671451; call rule not given here;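 further: cells exposed for 96 hours before readout; 0% = vehicle DMSO and 100% = killing by high DMSO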); conditions: ICB984 medulloblastoma cells, drug combinations, stronger effect = higher value
[17] = HTB85 osteosarcoma cell growth inhibition, synergistic combos for chromothripsis tumors, BGB or cisplatin IC20 combos (AID 1671453; in the data active means inhibition above about 80%;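 further: cells exposed for 96 hours before readout; 0% = vehicle DMSO and 100% = high DMSO killing control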); conditions: HTB85 osteosarcoma cells, drug combinations, stronger effect = higher value
[18] = MDA-MB-436 breast carcinoma cell growth inhibition, synergistic combos for chromothripsis tumors, BGB or cisplatin combos (AID 1671458; call rule not given here;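 further: cells exposed for 96 hours; 0% = vehicle DMSO and 100% = killing by high DMSO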); conditions: MDA-MB-436 breast carcinoma growth inhibition, drug combinations, stronger effect = higher value
[19] = growth inhibition of BT084 medulloblastoma cells, cell-based, ICGC_MB145, cisplatin and BGB IC40 combos (AID 1671461; in the data active means inhibition above about 80%;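 further: cells exposed to drugs for 96 hours; 0% = vehicle DMSO and 100% = high DMSO full killing control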); conditions: drug combinations, stronger effect = higher value
[20] = phospholipid biosynthesis inhibitors in animal cells, primary screen, cell-based, LOPAC library, screen 4 (AID 1347384; call rule not given here); conditions: phospholipid biosynthesis inhibition screen, at 10 µM

Chain of NAD(+) hydrolase SARM1 (Homo sapiens) (Q6SZW1 whole entry, looked up): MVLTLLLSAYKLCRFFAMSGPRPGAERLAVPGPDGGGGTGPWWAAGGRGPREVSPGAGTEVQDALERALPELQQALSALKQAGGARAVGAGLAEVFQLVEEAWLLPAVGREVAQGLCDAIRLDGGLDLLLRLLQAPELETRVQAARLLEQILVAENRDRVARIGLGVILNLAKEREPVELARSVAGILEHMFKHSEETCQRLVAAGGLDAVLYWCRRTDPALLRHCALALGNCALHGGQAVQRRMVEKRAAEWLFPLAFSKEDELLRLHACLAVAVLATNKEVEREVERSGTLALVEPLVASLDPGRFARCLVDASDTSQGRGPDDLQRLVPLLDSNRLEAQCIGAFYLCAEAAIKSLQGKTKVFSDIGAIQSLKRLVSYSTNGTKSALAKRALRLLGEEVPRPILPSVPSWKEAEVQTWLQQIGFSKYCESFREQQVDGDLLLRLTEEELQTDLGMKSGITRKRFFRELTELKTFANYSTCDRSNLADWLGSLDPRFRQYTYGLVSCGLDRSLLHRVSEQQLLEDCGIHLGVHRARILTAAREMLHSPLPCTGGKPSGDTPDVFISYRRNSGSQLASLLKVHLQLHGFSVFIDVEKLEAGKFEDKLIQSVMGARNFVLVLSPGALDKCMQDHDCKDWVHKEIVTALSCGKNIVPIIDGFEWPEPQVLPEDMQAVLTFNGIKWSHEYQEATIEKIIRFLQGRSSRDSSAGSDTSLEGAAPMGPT

## O=C1C(c2c(O)[nH]c3ccccc23)=Nc2ccccc21
[1]
  outcome: inactive
[2]
  outcome: inactive
[3]
  AC50: 13.2 µM (active)
[4]
  outcome: inactive
[5]
  outcome: inactive
[6]
  outcome: inactive
[7]
  z-score: -0.25 (inactive)

## CC1c2cccc(O)c2C(O)=C2C(=O)C3(O)C(O)=C(C(N)=O)C(=O)C(N(C)C)C3C(O)C21 (stereo not drawn)
[5]
  outcome: inactive
[6]
  outcome: inactive
[7]
  z-score: -1.48 (inactive)

## CCCCc1nc(Cl)c(CO)n1Cc1ccc(-c2ccccc2-c2nnn[nH]2)cc1
[1]
  z-score: -0.132 (inactive)
[7]
  z-score: 0.965 (inactive) and 0.025 (inactive)

## Nc1nc(Cl)nc2c1ncn2[C@H]1C[C@H](O)[C@@H](CO)O1
[1]
  z-score: -0.302 (inactive)
[8]
  AC50: 0.833 µM (active)
[9]
  outcome: inactive
[5]
  outcome: inactive
[6]
  outcome: inactive
[10]
  SSMD: -4.5
  cell count: 6930
  plate-normalised HSF1 focus index: 0.776 (inactive)

## CCC(CO)NCCNC(CC)CO (stereo not drawn)
[7]
  z-score: 0.45 (inactive)

## O=C(O)C[C@H](O)C[C@H](O)/C=C/c1c(C2CC2)nc2ccccc2c1-c1ccc(F)cc1
[1]
  outcome: inactive
[11]
  AC50: 9.34 µM (active)
[4]
  outcome: inactive
[5]
  AC50: 9.34 µM (active)
[6]
  outcome: inactive
[12]
  remaining NAD: 10 nM (inactive)

## COC(=O)Nc1nc2ccc(C(=O)c3ccc(F)cc3)cc2[nH]1
[1]
  z-score: 0.511 (inactive)
[8]
  AC50: 0.417 µM (active)
[9]
  outcome: inactive
[11]
  AC50: 0.332 µM (active)
[4]
  outcome: inactive
[5]
  AC50: 0.417 µM (active)
[7]
  z-score: -1.28 (inactive) and -0.83 (inactive)

## CN1[C@@H]2CC[C@H]1CC(OC(=O)C(CO)c1ccccc1)C2 (stereo partly drawn)
[12]
  remaining NAD: 10 nM (inactive)
[7]
  z-score: 0.56 (inactive) and 0.265 (inactive)

## O=c1ncc(F)c[nH]1
[1]
  z-score: -0.183 (inactive)
[7]
  z-score: 0.75 (inactive)

## CC1CNc2c(cccc2S(=O)(=O)N[C@@H](CCCN=C(N)N)C(=O)N2CC[C@@H](C)C[C@@H]2C(=O)O)C1 (stereo partly drawn)
[1]
  z-score: -1.46 (inactive)
[13]
  outcome: inactive
[11]
  outcome: inactive
[4]
  outcome: inactive
[5]
  outcome: inactive
[6]
  outcome: inactive
[7]
  z-score: 0.59 (inactive)

## CCCCC(=O)OC1(C(=O)CO)CCC2C3CCC4=CC(=O)CCC4(C)C3C(O)CC21C (stereo not drawn)
[7]
  z-score: 0.245 (inactive)

## CC(C)OC(=O)CCC/C=C\C[C@@H]1[C@@H](CC[C@@H](O)CCc2ccccc2)[C@H](O)C[C@@H]1O
[1]
  z-score: -0.836 (inactive)
[7]
  z-score: 0.01 (inactive)

## CC(=O)C1(O)CCC2C3CC(C)C4=CC(=O)C=CC4(C)C3(F)C(O)CC21C (stereo not drawn)
[7]
  z-score: -0.02 (inactive)

## CC(C)(C)NC(=O)[C@@H]1C[C@@H]2CCCC[C@@H]2CN1C[C@@H](O)[C@H](Cc1ccccc1)NC(=O)[C@H](CC(N)=O)NC(=O)c1ccc2ccccc2n1
[1]
  z-score: 1.64 (inactive)

## CNC(=O)Oc1ccc2c(c1)[C@]1(C)CCN(C)C1N2C (stereo partly drawn)
[1]
  z-score: -0.245 (inactive)
[7]
  z-score: -1.49 (inactive)

## COc1cc(/C=C/c2ccc(O)cc2)cc(OC)c1
[1]
  z-score: -1.34 (inactive)

## O=C(O[C@H]1[C@H](Oc2ccccc2COC(=O)C2(O)C=CCCC2=O)O[C@H](CO)[C@@H](O)[C@@H]1O)c1ccccc1 (stereo partly drawn)
[1]
  z-score: -0.65 (inactive)

## CCC1=C[C@H]2CN(C1)Cc1c([nH]c3ccccc13)[C@@](C(=O)OC)(c1cc3c(cc1OC)N(C)[C@H]1[C@@](O)(C(=O)OC)[C@H](OC(C)=O)[C@]4(CC)C=CCN5CC[C@]31[C@@H]54)C2
[1]
  z-score: 1.48 (inactive)

## O=c1c(O[C@@H]2O[C@H](CO)[C@@H](O)[C@H](O)[C@H]2O)c(-c2ccc(O)c(O)c2)oc2cc(O)cc(O)c12
[1]
  z-score: -0.152 (inactive)

## CCCc1nc(C(C)(C)O)c(C(=O)O)n1Cc1ccc(-c2ccccc2-c2nn[nH]n2)cc1
[8]
  outcome: inactive
[2]
  outcome: inactive
[3]
  outcome: inactive
[13]
  outcome: inactive
[11]
  outcome: inactive
[4]
  outcome: inactive
[5]
  outcome: inactive
[6]
  outcome: inactive
[12]
  remaining NAD: 10 nM (inactive)
[7]
  z-score: 0.54 (inactive) and -0.09 (inactive)

## O=c1[nH]c(=O)n(C2CC(O)C(CO)O2)cc1F (stereo not drawn)
[7]
  z-score: -1.07 (inactive)
[14]; at 0.5 µM, stronger effect = higher value
  inhibition: -20.6% (inactive) and -34.4% (inactive)
[14]; measured here: combination with BGB IC20, at 0.005 µM
  inhibition: -20.3% and -26.1%
[14]; measured here: combination with BGB IC40, at 0.005 µM
  inhibition: -43.8% and -18.6%
[14]; measured here: combination with BGB IC40, at 0.05 µM
  inhibition: -14.2% and -19.6%
[14]; measured here: combination with cisplatin, at 0.5 µM, stronger effect = higher value
  inhibition: -24.9% and -48.9%
[14]; measured here: combination with cisplatin, at 5 µM, stronger effect = higher value
  inhibition: -34.2% and -34.5%
[15]; BGB combo, at 5 µM
  inhibition: 90.8% and 95.2%
[15]; at 0.5 µM
  inhibition: 75% (inactive) and 78.5% (inactive)
[15]; cisplatin combo, at 5 µM
  inhibition: 63% and 78%
[15]; measured here: with BGB IC20 combination, at 0.5 µM
  inhibition: 72.2% and 74.3%
[15]; measured here: with cisplatin IC20 combination, at 0.5 µM
  inhibition: 71.3% and 78.7%
[15]; single agent, at 5 µM
  inhibition: 78.6% and 88.5%
[16]; BGB IC20 combo, at 0.005 µM
  inhibition: -21.6% and 13.5%
[16]; BGB IC40 combo, at 0.005 µM
  inhibition: -12.3% and -34.3%
[16]; BGB IC40 combo, at 0.05 µM
  inhibition: -9.05% and -30.1%
[16]; at 0.5 µM
  inhibition: -17.5% (inactive) and -17.1% (inactive)
[16]; cisplatin combo, at 0.05 µM
  inhibition: -9.05% and -34.7%
[16]; cisplatin combo, at 0.5 µM
  inhibition: -15.5% and -22.4%
[16]; cisplatin combo, at 5 µM
  inhibition: -14.7% and -40.3%
[16]; measured here: 5 uM single agent, at 5 µM
  inhibition: -2.45% and 14.3%
[17]; at 0.5 µM
  inhibition: -24.9% (inactive) and 12.1% (inactive)
[17]; measured here: with BGB IC20, at 0.5 µM
  inhibition: -52.4% and -21.4%
[17]; measured here: with BGB IC20, at 5 µM
  inhibition: 5.67% and -8.07%
[17]; measured here: with cisplatin IC20, at 0.5 µM
  inhibition: -22.6% and 15.4%
[17]; measured here: with cisplatin IC20, at 5 µM
  inhibition: 14% and 12.8%
[17]; single agent, at 5 µM
  inhibition: 12% and 38.7%
[18]; at 0.5 µM
  inhibition: 39.9% (inactive) and 54.5% (inactive)
[18]; measured here: BGB combination, at 0.5 µM
  inhibition: 12.4% and 36%
[18]; measured here: BGB combination, at 5 µM
  inhibition: 22.9% and 47.8%
[18]; measured here: cisplatin combination, at 0.5 µM
  inhibition: 44% and 56.3%
[18]; measured here: cisplatin combination, at 5 µM
  inhibition: 73% and 86.7%
[19]; at 0.5 µM
  inhibition: -20.4% (inactive) and -2.18% (inactive)
[19]; cisplatin combination, at 0.5 µM
  inhibition: -4.33% and -24.2%
[19]; cisplatin combination, at 5 µM
  inhibition: -24.6% and 6.37%
[19]; measured here: BGB IC40 combination 0.05 uM, at 0.05 µM
  inhibition: -0.925% and 1.52%
[19]; single agent, at 5 µM
  inhibition: -4.53% and -3.71%

## CC(=CCC1=C(C)C(=O)c2ccccc2C1=O)CCCC(C)CCCC(C)CCCC(C)C (stereo not drawn)
[7]
  z-score: -1.38 (inactive)

## CN1C2CCC1CC(OC(c1ccccc1)c1ccccc1)C2 (stereo not drawn)
[20]
  outcome: inactive
[7]
  z-score: -0.84 (inactive) and -0.76 (inactive)

## CC1CC2C3CCC4=CC(=O)C=CC4(C)[C@@]3(Cl)C(O)CC2(C)C1(O)C(=O)CO (stereo partly drawn)
[1]
  z-score: 0.0119 (inactive)
[7]
  z-score: 1.36 (inactive)
